Screens: PubChem BioAssay, National Center for Advancing Translational Sciences (NCATS)
This is a sample that favours compounds with a hit; in the whole collection about 19% have one here.
HT1080NT lethal: kills 2HG-producing HT-1080-NT fibrosarcoma cells | Potency, µM (top dose mostly 46.1 µM), inactives show at the top dose activity, negative = less viability, usual class: cytotoxic | actives 1.6% (n = 360,000) | HT-1080-NT fibrosarcoma viability, CellTiter-Glo ATP luminescence, 48 h;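 also: NT is the 2HG producing partner of a matched IDH1 knockdown line; 0% = DMSO-treated cells and -100% = media-only wells without cells; nearly all actives have a fitted effect of over 55% in size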
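HT-1080-NT fibrosarcoma cells (2HG-overproducing), 750 cells/well in RPMI with 5% FBS, dosed after 2 h and incubated 48 h at 37C. CellTiter-Glo luminescence normalized to DMSO and no-cell wells; concentration-response curves fitted and classed.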
TDP1 cell CPT: DT40-hTDP1 cell growth loss with CPT; AID 686979; actives 12% (n = 420,000); Potency, µM (top dose mostly 46.2 µM), without a hit: top-dose activity change, negative = growth inhibition, hits mostly inhibitors; chicken DT40 Tdp1-/-;hTDP1 cells + 20 nM CPT, ATP luminescence, 48 h; also: nearly all actives have a fitted effect of over 55% in size
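Chicken DT40 Tdp1-/- cells stably complemented with human TDP1 were seeded at 400 cells/well in medium containing 20 nM camptothecin, exposed to pin-transferred compounds, and grown at 37 °C for at least 48 hr. Viability was read as ATP luminescence.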
KB-V1 cytotox: kills drug-selected multidrug resistant KB-V1 cells; KB-V1 MDR cells viability, CellTiter-Glo, 72 h; Potency, µM (top dose mostly 46.1 µM), actives largely listed as cytotoxic; actives 3.4% (n = 400,000); also: nearly all actives have a fitted effect of over 60% in size
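KB-V1 MDR subline cells in DMEM (phenol-red free, 10% FBS) exposed to compounds in qHTS concentration series for 72 h at 37 degrees C. Viability read by CellTiter-Glo luminescence; concentration-effect curves fitted after normalization and correction.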
TDP1 cell noCPT: qHTS for Inhibitors of human tyrosyl-DNA phosphodiesterase 1 (TDP1): qHTS in cells in absence of CPT; Potency, µM (series often up to 46.2 µM), for the others: at the highest dose activity change, negative = growth inhibition, most hits filed as inhibitors; DT40 Tdp1-/- hTDP1 cells, no CPT, ATP luminescence, 48 h; actives 15% (n = 420,000); AID 686978, 2013; also: nearly all actives have a fitted effect of over 55% in size
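Stably hTDP1-transfected Tdp1-null chicken DT40 cells were treated with library compounds minus camptothecin and grown for at least 48 hr at 37 °C, after which cellular ATP was quantified by luminescence.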
KB-3-1 tox: kills parental KB-3-1 adenocarcinoma cells; KB-3-1 viability, CellTiter-Glo ATP luminescence, 72 h; Potency, µM (doses to about 46.1 µM), most hits filed as cytotoxic; actives 1.4% (n = 400,000); AID 1347075; also: nearly all actives have a fitted effect of over 60% in size
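Cytotoxicity measured as CellTiter-Glo luminescence after 72 h at 37 C. Compound titrations were pinned onto drug-naive KB-3-1 parental adenocarcinoma cells grown in DMEM with 10% FBS, and normalized data fitted to concentration-response curves.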
HT1080 IDH1KD tx: HT-1080 IDH1 knockdown cell toxicity (counter line) | HT-1080 IDH1 knockdown viability, ATP luminescence, 48 h | Potency, µM (titrated, usually from 46.1 µM), without a hit: top-dose activity, negative = toxicity, actives largely listed as cytotoxic | actives 2% (n = 360,000);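 also: 0% = DMSO wells and -100% = cell-free medium wells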
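CellTiter-Glo luminescence after 48 h compound exposure at 37 degrees C of IDH1-knockdown HT-1080 cells in 5% FBS RPMI. %Activity scaled between DMSO wells and cell-free media wells, with curves fitted and assigned curve classes.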
Numbers without * were called inactive; i = inactive; ? = inconclusive; / = no result shown; [ ] = dose if it differs, or a comment. Calls follow the shape of the dose curve; as a rule, active = well fitted curve in the direction sought with a large enough effect; inconclusive = small, poorly fitted or top-dose-only effect, or another doubt; inactive = no such curve, though single readings can be large; an effect the other way counts as inactive or inconclusive. Unless noted, % is scaled to controls: 0 for no effect and ±100 for the full control effect; potency is read from the fitted curve at half-maximal effect.

SMILES	HT1080NT lethal	TDP1 cell CPT	KB-V1 cytotox	TDP1 cell noCPT	KB-3-1 tox	HT1080 IDH1KD tx
Cc1ccc(C(=O)CN(CCCC(N)=O)S(=O)(=O)c2ccc([N+](=O)[O-])cc2)cc1	1.5%	-30.0%	i	-17.0%	i	-0.9%
CCOC(=O)Cn1nc(/C=C/c2ccc(C)cc2)ccc1=O	3.2%	?	?	23.1µM*	?	14.8%
COc1ccc(Cc2c(C)nn(-c3nc(C)c(C(=O)Nc4cccc(C(C)=O)c4)s3)c2C)cc1	/	9.2µM*	/	11.6µM*	/	/
O=C(Nc1cccc(C(F)(F)F)c1)c1ccc2snnc2c1	/	-24.5%	i	3.6%	i	/
CSc1ccc(/C=N/NC(=O)c2ccc(O)cc2)cc1	-4.2%	25.9µM*	?	?	i	-16.8%
COc1ccc(O)c(-c2cc(-c3ccc(F)cc3)n[nH]2)c1	?	-25.2%	i	?	i	23.1µM*
Cc1ccc(C(C(=O)NC2CCCC2)N(C(=O)Cc2cccs2)c2ccc3c(c2)OCCO3)cc1 (configuration not stated)	-7.1%	?	20.6µM*	?	i	-12.8%
Cc1c(C(=O)NC2CCCc3ccccc32)oc2ccc(S(=O)(=O)N3CCCC3)cc12 (configuration not stated)	-6.2%	8.2µM*	i	?	i	-5.3%
O=c1cc(-c2cccc(F)c2)oc2ccccc12	19.2%	?	?	?	i	-10.4%
CC(C)(C)S(=O)(=O)c1cnc(-c2ccc(Cl)cc2)nc1N	-1.7%	1.5%	i	-23.6%	i	0.9%
COc1ccc(CNC(=O)Cn2c(=O)nc(-c3ccccc3F)c3cc(Cl)ccc32)cc1OC	/	-9.2%	/	0.0%	/	/
O=C1CCCC2=C1C1(CCS(=O)(=O)C1)N=C(Nc1nc3ccccc3o1)N2 (configuration not stated)	/	/	i	/	i	/
CC1CCN(S(=O)(=O)c2ccc(NC(=O)C3CSC4(C)CCC(=O)N34)cc2)CC1 (configuration not stated)	7.7%	?	i	10.3µM*	i	-4.8%
CO[C@H]1C=CO[C@@]2(C)Oc3c(C)c(O)c4c(O)c(cc(O)c4c3C2=O)NC(=O)/C(C)=C\C=C/[C@H](C)[C@H](O)[C@@H](C)[C@@H](O)[C@@H](C)[C@H](OC(C)=O)[C@@H]1C	/	-3.6%	/	-12.1%	/	/
Cc1ccc(Nc2nc(N)c([N+](=O)[O-])c(NCc3ccccc3)n2)cc1	?	-30.4%	?	?	i	?
COc1ccc(C(C(=O)NC(C)(C)C)N(C(=O)CCC(=O)Nc2cc(C)on2)c2ccccc2F)cc1 (configuration not stated)	-23.8%	-16.4%	i	?	i	-22.0%
C[C@H](NC(=O)c1ccco1)C(=O)NCc1cccs1	3.4%	3.9%	i	12.6%	i	0.0%
CC(=O)C1=C(O)C(=CC=Cc2ccccc2)OC1=O	-8.8%	?	i	16.4µM*	i	-19.8%
COc1ccc(-c2noc(CSc3nnc(C)n3-c3ccc(C)c(C)c3)n2)c(OC)c1	/	?	i	18.4µM*	i	/
CCN(CC(O)CON=C1c2ccccc2-c2ccccc21)S(=O)(=O)c1ccc(Cl)cc1 (configuration not stated)	-12.5%	20.6µM*	?	14.6µM*	?	-17.8%
Cc1cccc(C)c1NC(=O)CN(C)C(=O)c1cc([N+](=O)[O-])ccc1N1CCOCC1	-7.6%	-28.8%	i	-8.7%	i	-1.0%
O=C(OCc1ccccc1)/C(=C/c1ccc(Cl)cc1)NC(=O)c1ccccc1Cl	?	-28.9%	i	?	i	?
CCOC(=O)c1ccc(NC(=O)C2Cc3ccccc3CN2S(=O)(=O)c2ccc(Cl)cc2)cc1 (configuration not stated)	/	?	/	16.4µM*	/	/
COc1cc(N2N=C(c3ccccc3)CC2c2ccccc2)c(C=O)cc1C=O (configuration not stated)	-3.4%	?	?	18.4µM*	?	0.1%
Cc1ccc(/C=C/C(=O)NCc2cccs2)c(C)c1	12.0%	-14.1%	i	-21.2%	i	-1.0%
SMILES	HT1080NT lethal	TDP1 cell CPT	KB-V1 cytotox	TDP1 cell noCPT	KB-3-1 tox	HT1080 IDH1KD tx
CCc1cccc(C)c1NC(=S)NCc1ccc2c(c1)cc(C)n2C	-3.5%	20.6µM*	i	16.4µM*	?	-2.4%
O=C(COC(=O)c1cc(=O)[nH]c(=O)[nH]1)NCc1ccccc1	3.1%	5.4%	i	6.7%	i	3.2%
O=C(COc1ccc(S(=O)(=O)N2CCCC2)cc1)NCC1CCCO1 (configuration not stated)	6.4%	25.2%	i	0.2%	i	13.7%
COc1ccc(-c2nc3cnc(N4CCNCC4)nc3n(CCc3ccccc3)c2=O)cc1	/	?	/	20.6µM*	/	/
O=S(=O)(c1ccccc1)c1nnn2c1nc(NC1CCCCC1)c1sccc12	/	-18.2%	i	-5.9%	i	/
Nc1ccc(N2CCN(c3ccc(Cl)c(Cl)c3)CC2)cc1	-10.4%	11.6µM*	18.4µM*	9.2µM*	20.6µM*	-6.4%
Cc1cc(C)nc(N2CCCC(C(=O)NCC(c3ccccc3)c3ccccc3)C2)n1 (configuration not stated)	2.5%	?	?	?	i	5.4%
OC(CNCCc1ccc(Cl)cc1)COc1ccc2ccccc2c1 (configuration not stated)	?	?	i	?	i	?
O=C(COc1cc(Cl)ccc1Cl)N1CCNC1=O	12.4%	48.6%	i	0.4%	i	-0.9%
COc1ccc(NC(=O)C2CCC(CNS(=O)(=O)c3ccc(Br)s3)CC2)c(OC)c1 (configuration not stated)	/	18.4µM*	?	?	i	/
Cc1cc(SCC(=O)N/N=C/c2ccc(O)c(O)c2O)c(C)cc1Br	-24.1%	3.26µM*	?	4.61µM*	?	?
COc1cccc(/C=N/NC(=O)CNC(=O)C2COc3ccccc3O2)c1O (configuration not stated)	?	5.8µM*	i	3.66µM*	?	?
Cc1ccccc1-c1cc2nc(NCc3ccc(N(C)C)cc3)n(C)c(=O)c2s1	?	?	?	16.4µM*	i	?
O=C(N/N=C/c1ccc2c(c1)OCO2)c1cc(-c2ccc(F)cc2)nc2ccccc12	?	14.6µM*	8.2µM*	9.2µM*	?	?
Cc1cccc(N2CCN(C(=O)C3CCN(S(=O)(=O)N4CCOCC4)CC3)CC2C)c1 (configuration not stated)	-1.9%	18.4µM*	i	20.6µM*	i	-7.4%
